Results: ChEMBL document CHEMBL3988442, “University of Dundee, Small-Polar-MMV Screening Library” (2021)

Tests used:
[1] = target: T1, Aspartate--tRNA(Asp/Asn) ligase (Mycobacterium tuberculosis (strain ATCC 25618 / H37Rv)) (UniProt P9WFW3); experiment: Assay for Asp RNA synthetase-1 from Mycobacterium tuberculosis; assay type: functional; design: scale not given: direction of the effect not stated beside the values; conditions: 30 µM; note: in the data most compounds retested in dose-response had high values
T1 sequence (whole entry): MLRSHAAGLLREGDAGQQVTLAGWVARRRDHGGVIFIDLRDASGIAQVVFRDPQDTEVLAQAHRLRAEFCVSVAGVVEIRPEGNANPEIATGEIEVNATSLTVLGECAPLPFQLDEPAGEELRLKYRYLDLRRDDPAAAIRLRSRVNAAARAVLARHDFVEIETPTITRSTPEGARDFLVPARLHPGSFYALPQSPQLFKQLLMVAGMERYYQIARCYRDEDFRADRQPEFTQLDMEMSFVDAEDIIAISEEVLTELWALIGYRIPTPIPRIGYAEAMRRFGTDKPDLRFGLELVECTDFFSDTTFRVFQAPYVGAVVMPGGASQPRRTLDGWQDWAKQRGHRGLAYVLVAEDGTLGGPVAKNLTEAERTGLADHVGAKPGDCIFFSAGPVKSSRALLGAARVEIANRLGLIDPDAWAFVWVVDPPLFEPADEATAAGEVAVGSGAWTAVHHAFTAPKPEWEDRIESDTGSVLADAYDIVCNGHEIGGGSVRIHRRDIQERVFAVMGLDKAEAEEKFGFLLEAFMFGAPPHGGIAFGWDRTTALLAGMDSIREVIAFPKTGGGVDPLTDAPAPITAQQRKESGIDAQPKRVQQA

[2] = target: Shiga toxin 2 (Escherichia coli O157:H7) (UniProt P09385+P09386); experiment: E. coli 0.157:H7 Shiga Toxin SOP - stx2 screening assay; assay type: functional; design: scale not given: direction of the effect not stated beside the values; conditions: 30 µM

CN1CCOC(CNC(=O)Cc2ccccc2F)C1 (stereo unspecified)
Percent Effect [1]: -1.99% | Percent Effect [2]: -8.98%

O=C(NCCc1ccccc1)C1CCC(Cn2cnnn2)CC1 (stereo unspecified)
Percent Effect [1]: -4.3% | Percent Effect [2]: -20.1%

CNc1snc(C)c1C(=O)N1CCCC(n2nc(C)cc2C)C1 (stereo unspecified)
Percent Effect [1]: -8.77% | Percent Effect [2]: -3.59%

COc1ccccc1OCc1cc(C(=O)N2CC(O)C2)n[nH]1
Percent Effect [1]: 2.09% | Percent Effect [2]: 1.76%

CN1CCCN(C(=O)c2ccc3c(c2)nc(N2CCOCC2)n3C)CC1
Percent Effect [1]: -3.09% | Percent Effect [2]: -5.95%

COc1cccc(C(=O)N2CCCC(C(=O)CCc3ccccc3)C2)c1 (stereo unspecified)
Percent Effect [1]: 4.2% | Percent Effect [2]: -7.01%

Cc1nc2c(c(C)c1CC(=O)NCc1cccc(C#N)c1)c(=O)[nH]n2C
Percent Effect [1]: 0.634% | Percent Effect [2]: 25.4%

COc1ccc(CN2CCn3cc(Cn4cccn4)nc3C2)cc1
Percent Effect [1]: 6.63% | Percent Effect [2]: -37.1%

COCCN1CCN(Cc2cccc(OCC(N)=O)c2)CC1C (stereo unspecified)
Percent Effect [1]: -6.54% | Percent Effect [2]: -6.57%

O=S(=O)(c1cccs1)N1CC[C@H](O)[C@@H]1Cc1ccncc1
Percent Effect [1]: -0.474% | Percent Effect [2]: 2.87%

Cc1cccc(-c2noc(CN3CCCC(Cn4cncn4)C3)n2)c1 (stereo unspecified)
Percent Effect [1]: -2.23% | Percent Effect [2]: -1.3%

CCn1cc(CN(C)S(=O)(=O)c2cc(Cl)ccc2Cl)cn1
Percent Effect [1]: -5.08% | Percent Effect [2]: -51.4%

CC(C)Cc1cc(NC(=O)c2ccc(=O)[nH]n2)n(C)n1
Percent Effect [1]: -2.97% | Percent Effect [2]: -34.7%

Cc1nc(COC[C@@H]2CC[C@H]3[C@H](CCN3c3ncccn3)O2)cs1
Percent Effect [1]: 1.87% | Percent Effect [2]: -14.4%

Cc1nc(C(=O)N2CCC(Nc3cccnn3)CC2)cs1
Percent Effect [1]: -7.35% | Percent Effect [2]: -19.2%

CCNc1cc2c(nn1)CCN(C(=O)Cc1noc3ccccc13)C2
Percent Effect [1]: -2.87% | Percent Effect [2]: 24.9%

O=c1ccc(-c2ccccc2F)nn1CCN1CCCS1(=O)=O
Percent Effect [1]: -1.45% | Percent Effect [2]: -0.28%

COc1cccc(COCC(=O)N2CCCC(n3ccnc3)C2)c1 (stereo unspecified)
Percent Effect [1]: -3.41% | Percent Effect [2]: 23.8%
